From PubChem BioAssay
Sampled rows, rich in hits. Any-hit rate of the full collection: about 3%.
TROY NFkB inh: inhibitors of TROY-driven NF-kB signaling, primary screen, Q293 LMP1-TROYcd cells, NF-kB luciferase, uHTS | inhibition, % at 10 µM | Q293 LMP1-TROYcd NF-kB luciferase reporter, 4 h | actives 0.98% (n = 360,000) | AID 1347056, 2019;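 active means compounds whose plate-normalised and pattern-corrected inhibition of the luciferase reporter signal at the single screening dose is 50% or more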
MITF TRPM1 inh: inhibitors of MITF-dependent TRPM1 promoter reporter, primary screen, cell-based, SK-MEL-5, single point, luciferase; inhibition, % at 12.5 µM; actives 0.83% (n = 330,000); SK-MEL-5 TRPM1 promoter luciferase, 24 h;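 active means mean inhibition across replicates of 60% or more, whatever share of single replicates reaches that level; inconclusive means some that reach 60%, reason not given; inactive means mean inhibition across replicates below 60%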
LGR2 antag: inhibitors of bursicon-induced LGR2 CRE-luciferase signal, primary screen, cell-based, HEK293, CRE-luciferase reporter, bursicon stimulation; bursicon-stimulated, 4 h; Drosophila bursicon receptor LGR2 (rickets); actives 0.35% (n = 380,000); inhibition, % at 9.99 µM;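 active means drop in luminescence signal, shown as inhibition above about 50% in the replicate tests, limit read from the data, passing the limit was not always enough; inconclusive means probably only some replicates passing the limit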;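 further: agonist challenge used bursicon conditioned medium at about half maximal strength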
EBV LMP1 NFkB: EBV LMP1-driven NF-kappaB luciferase reporter inhibitors, primary screen, cell-based, luminescence, single point | LMP1-induced NF-kappaB luciferase reporter cells | inhibition, % at 12.5 µM | actives 0.69% (n = 350,000) | AID 504558, 2011; in the data active means inhibition above about 41%; inconclusive means no clear call, values can overlap the other calls;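 further: 0% = neutral control wells and 100% = reference inhibitor control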
MITF TRPM1 HTS: activators of MITF-driven TRPM1 promoter reporter, primary screen, cell-based, SK-MEL-5, luciferase, single point; SK-MEL-5 TRPM1-promoter luciferase, 24 h; % of positive control, neutral wells = 0; AID 588334, 2011; actives 0.75% (n = 300,000); activation, % at 12.5 µM;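 active means mean activation of at least 80% with every replicate also reaching 80%; inconclusive means mean reaches 80% but some replicate falls short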;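 further: 0% = neutral control wells and 100% = parthenolide positive control wells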
TWEAK Fn14 block: inhibitors of TWEAK-Fn14 signaling, primary screen, luciferase reporter cells, uHTS; TWEAK-stimulated Fn14 reporter cells, luciferase luminescence, 8 h; inhibition, % at 10 µM; actives 2% (n = 360,000); in the data active means inhibition above about 50%
* hit, by the source's call; ? = inconclusive; . = no result shown.

SMILES	TROY NFkB inh	MITF TRPM1 inh	LGR2 antag	EBV LMP1 NFkB	MITF TRPM1 HTS	TWEAK Fn14 block
Cc1c(N=Nc2c(-c3ccc([N+](=O)[O-])cc3)[nH]n(C(N)=S)c2=O)cccc1[N+](=O)[O-]	47	62*	35	33	-60	70*
O=C(C[C@H]1C[C@@H]2c3cc(NC(=O)CC4CC4)ccc3O[C@@H]2[C@@H](CO)O1)NCC(F)(F)F	.	.	17	.	.	.
CC(C)N1CCC2(CC1)N=C(c1ccc3c(c1)OCO3)CC(c1cc(Cl)ccc1O)N2 (stereo unspecified)	4	-12	.	6	9	51*
CCC(CC)C(=O)Nc1cccc(SC)c1	.	.	16	.	.	.
C[C@H]1CN([C@@H](C)CO)C(=O)c2c(c3ccccc3n2C)-c2ccccc2CO[C@@H]1CN(C)C(=O)c1ccncc1	.	.	-6	.	.	.
CC(C)NC(=O)Nc1ccc2c(c1)C(=O)N([C@H](C)CO)C[C@H](C)[C@@H](CN(C)C(=O)c1ccncc1)OCCCC[C@H](C)O2	.	.	-3	.	.	.
CC1CC2=C(C(=O)O1)C(c1ccc(Cl)cc1)Nc1ccccc1N2 (stereo unspecified)	15	6	-6	-3	-7	12
COc1ccc(NC(=O)NC2CCCCCCC2)cc1	-61	-58	-53	-24	59	-5
O=c1c2c(nc3cc(-c4ccc(F)cc4)[nH]n13)CCC2	-33	-87	-9	-3	87*	35
CN1C(=O)c2cc(NC(=O)c3ccccc3)ccc2OC[C@@H]2O[C@H](CC(=O)NC3CCCC3)CC[C@@H]21	.	.	-2	.	.	.
CCOC(=O)c1cnc(SC)nc1N	-19	10	2	-3	-8	-18
COc1cc(/C=N/n2cnnc2)ccc1OC(=O)c1ccncc1	63*	-7	.	-7	.	0
Cc1cc(-c2ccc(C(=O)O)s2)cnc1N	-76	-13	22	-12	8	-15
COC1=C(OC)C(=O)C(CCCCCCCCCCO)=C(C)C1=O	50*	.	.	.	.	77*
Cc1nc(S/C(=C\c2ccc(OCc3ccccc3Cl)cc2)C(=O)O)n[nH]1	.	20	-5	-5	-19	83*
COc1cccc(C(=O)Nc2ccc(NC(=O)C(C)(C)C)cn2)c1	65*	-2	.	37	4	75*
CC(C)C(Cl)=NOC(=O)Nc1ccc(S(N)(=O)=O)cc1	-17	16	16	1	.	56*
O=[N+]([O-])c1ccc(O)c(C2CCCCC2)c1	61*	3	10	3	-3	52*
COc1ccc2c3c([nH]c2c1)[C@@H](CO)N(C(=O)Cc1ccccc1)CC31CN(C)C1	.	.	10	.	.	.
CN1CCN(C(=O)C[C@H]2CC[C@@H](NS(=O)(=O)c3cccc(F)c3)[C@H](CO)O2)CC1	.	.	-8	.	.	.
CCOc1ccc(C(=O)N(CC)CC(=O)Nc2ccc3c(c2)OCCO3)cc1OCC	-3	-6	-2	1	3	-3
Cn1cccc1-c1cc(C(=O)N/N=C/c2ccc(F)cc2)[nH]n1	-1	-2	-9	9	2	15
N/C(=N\OC(=O)c1cc([N+](=O)[O-])ccc1Cl)c1ccccn1	1	-10	-22	3	.	1
OC[C@@H]1[C@@H](c2ccccc2)C2(CN(Cc3nccs3)C2)N1Cc1ccccc1	.	.	11	.	.	.
O=C(NCc1ccccc1)[C@H]1[C@H](CO)[C@H]2Cn3c(cccc3=O)[C@@H]1N2C(=O)Cc1ccccn1	.	.	-2	.	.	.
SMILES	TROY NFkB inh	MITF TRPM1 inh	LGR2 antag	EBV LMP1 NFkB	MITF TRPM1 HTS	TWEAK Fn14 block
C[C@@H]1CN([C@H](C)CO)C(=O)c2c(c3ccccc3n2C)-c2ccccc2CO[C@H]1CN(C)C(=O)c1ccccc1	.	.	-2	.	.	.
Cc1ccc(COn2c(-c3ccc(Cl)cc3)nc3ccc([N+](=O)[O-])cc32)cc1	38	-95	.	-46	102*	20
O=C(Nc1cccnc1Cl)c1ccc2c(Cl)c3c(nc2c1)CCC3	-5	-43	-13	-23	44	54*
CC(=O)c1ccc(NC(=S)NC(C)c2ccc(Cl)cc2Cl)cc1 (stereo unspecified)	56*	-21	9	-4	23	11
CCCCCCCCCCOC(=O)Cn1c(COc2ccc(Cl)cc2)[n+](C)c2ccccc21	43	28	8	7	-19	19
O=C(Nc1nc2cc3c(cc2s1)OCCO3)C1=COCCO1	87*	91*	100*	81*	-91	104*
O=C(Nc1ccccc1F)N1[C@H](CO)[C@@H]2c3ccccc3NC[C@@H]21	.	.	-37	.	.	.
CC(C)CN(C(=O)CSc1nc(-c2ccccc2)cn1N)c1c(N)n(Cc2ccccc2)c(=O)[nH]c1=O	54*	-8	16	-18	7	43
CNC[C@@H]1OCCCC[C@H](C)Oc2ccc(NC(=O)Nc3ccc(C(F)(F)F)cc3)cc2C(=O)N([C@@H](C)CO)C[C@@H]1C	.	.	12	.	.	.
CCNC(=O)NC(=O)C(C)OC(=O)CCCSc1nc2ccccc2s1 (stereo unspecified)	39	38	.	11	-31	59*
CCCCCCCn1c(=O)c(C(=O)OC)c(N)c2ccccc21	39	20	11	14	.	51*
CCCCCn1c(N)c(-c2nc3ccccc3s2)c2c([N+](=O)[O-])nn(CC)c(=O)c21	9	-5	-5	7	6	83*
O=C(N/N=C/c1ccncc1)c1ccccn1	-15	-102	-12	.	64	-13
Fc1cccc(/C=N/Nc2ccccn2)c1	-55	-90	-60	-17	97*	-4
C=CC[C@]12CC=CC(=O)[C@@]1(O)O[C@H](c1ccc(OC)c(OC)c1)[C@H]2C	-24	62*	?	-2	-61	66*
N#CCSc1nnc(-c2sc3ccccc3c2Cl)o1	7	8	-29	16	-9	34
Cc1ccc(S(=O)(=O)N(C(=O)c2ccncc2)c2ccc(OC(=O)c3ccncc3)cc2)c(C)c1	48	7	26	18	-8	50*
O=[N+]([O-])c1ccc(C=Nc2ccc(Cl)c([N+](=O)[O-])c2)s1	-1	71*	-1	-49	-70	4
CCOC(=O)c1c(CSc2ccccc2)n(C)c2cc(Br)c(OC)c(O)c12	-9	-10	-4	-2	.	-3
CC(=O)N1CC2(C1)[C@@H](c1ccc(-c3ccccc3C)cc1)[C@@H](CO)N2C(=O)CC1CC1	.	.	5	.	.	.
